Tests used:
Test in all cases: PBM binding z-score (relative to random genomic background probes); higher = stronger binding; sequences stand for … in GC…GCGATTGACAGCGTAGAATGAAGG
[1] = tested on: RARb homodimer (NR concentration 270 nM)
In short: (§1)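 Probes were double-stranded and carried 34-nt variable regions with direct-repeat seeds, single-nucleotide variants, half-site ablations and random human genomic background sequences, printed on custom Agilent 4×180K protein-binding microarrays. Arrays were incubated 1 h with ligand-free nuclear receptor dimers in PBS pH 7.4, 2% milk, 0.02% Triton X-100, 1 mM DTT, 0.2 mg/mL BSA and 0.4 mg/ml salmon testes DNA. Antibodies against each partner (one per run) detected binding, and scanned fluorescence was regression-normalized. Binding z-scores use the random background probes as reference.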

[2] = tested on: RARg:RXRa (NR concentration 270 nM, RXRa partner concentration 90 nM)
In short: as §1

[3] = tested on: RARg homodimer (NR concentration 270 nM)
In short: as §1

[4] = tested on: RXRa DBDmut IVT, anti-RXR (DBD mutation: RXRa K156A/R161A, NR concentration 90 nM)
In short: as §1

[5] = tested on: RXRa homodimer (NR concentration 180 nM)
In short: as §1

[6] = tested on: THRa:RXRa (NR concentration 90 nM, RXRa partner concentration 90 nM)
In short: as §1

[7] = tested on: THRa homodimer (NR concentration 90 nM)
In short: as §1

[8] = tested on: VDR homodimer (NR concentration 270 nM)
In short: as §1

| Sequence | PBM binding z-score [1] | PBM binding z-score [2] | PBM binding z-score [3] | PBM binding z-score [4] | PBM binding z-score [5] | PBM binding z-score [6] | PBM binding z-score [7] | PBM binding z-score [8] |
| --- | --- | --- | --- | --- | --- | --- | --- | --- |
| GCTTGTAGCTCAAGGTTAAGAAAGACTAAGCTAA | -0.0742 | 0.0545 | -0.162 | -0.204 | 0.541 | 0.986 | -0.586 | -0.603 |
| CCTTACGGGGCACTCCAGGTTATAGCATCGGAGT | 0.528 | 0.714 | 0.823 | -0.513 | 0.523 | 3.58 | -0.229 | 0.0884 |
| TCTCGGAGGACACGAAGGGCAGAGCTTTCCAGAG | 1.42 | 0.796 | 1.71 | 0.216 | -0.0528 | 1.33 | 0.123 | -0.0061 |
| TAGCCTAGGTCAGATCGGGCCAGTAGACGCTATA | 1.76 | 2.74 | 3.37 | -0.78 | 1.2 | 3.76 | -0.385 | -0.53 |
| GCGACAGGGGCATCAGCAGGTTACCATAACTTAA | 1.23 | 1.9 | 0.934 | 0.988 | 0.871 | 1.61 | 0.015 | 0.188 |
| CTACCAAGGTGAACAAGGTCTTTGATTACTATTC | 1.24 | 0.878 | 0.946 | 0.886 | 0.789 | 2.52 | 1.42 | 0.414 |
| CATACGGGGTCAGCTAGGCCAGAGTAGGGACGGC | 4 | 6.37 | 6.46 | 3.01 | 7.61 | 3.98 | 1.61 | 3.27 |
| CGTCAAAGTTCAAGGTAGCGTAACAGAAAGCAGC | 3.9 | 5.41 | 6.34 | 4.38 | 4.84 | 2.19 | 0.191 | 3.11 |
| ACTAGTTGGTCAGCTGAGGTCACATACAATTCGG | 4.32 | 3.83 | 3.84 | 1.5 | 3.53 | 4.98 | 4.72 | 3.28 |
| CAAACTAAGTCACCGGAAGGTCAAAGTCCGCATG | 4.37 | 5.3 | 3 | 1.01 | 3.92 | 3.26 | 1.51 | 2.19 |
| CCTCGGAGGACAGAAGGTCAGAGCCGTCCGCTTT | 3.64 | 3.4 | 3.1 | 0.361 | 2 | 2.33 | 0.0553 | -0.0393 |
| TCTTGTAGATCAATAGAGGTTAAGTAAGTGCGCT | 1.37 | 0.902 | 0.6 | 0.824 | 1.49 | 3.1 | -0.295 | 0.563 |
| CATCCAAGGTCAGAGAGGTCAGTGAATGCCGAGT | 5.53 | 6.35 | 7.37 | 3.51 | 6.54 | 4.43 | 2.83 | 6.11 |
| CAAAGTAGGTCACAGAGGTCAAAGTCCGTGCGTA | 5.68 | 7.42 | 8.01 | 3.36 | 8.08 | 4.51 | 2.42 | 6.6 |
| TCTGCTAGGTCAGTTGGTCAGCCAACGAGCTGCC | 2.3 | 2.84 | 3.3 | 0.162 | 0.782 | 1.06 | -0.436 | -0.81 |
| TGAATGAGGTTAAAGATCGGGGAACGTGGCGTCG | 0.987 | 2.41 | 1.24 | 1.35 | 3.31 | 2.55 | 0.447 | 0.818 |
| AATACAGGGTCACTAGGCGAGAGTAGGTACGAAT | 3.24 | 5.21 | 5.18 | 2.87 | 5.73 | 3.48 | 1.41 | 2.82 |
| ACTTACGGGTCAACAAGGTTATAGCACGCGTATA | 3.84 | 5.44 | 5.07 | 2.33 | 5.87 | 4.04 | 1.05 | 2.78 |
| TTACCAAGGTGAAGGTCCTTGATCCCTCTGTAGA | 1.32 | 0.466 | 0.274 | -0.201 | 0.918 | 1.95 | 0.841 | -0.203 |
| CAAACTAGGTGACAGAGGTCAAAGTCCGTGCGTA | 4.61 | 5.54 | 4.74 | 2.18 | 6.14 | 4.15 | 1.75 | 4.09 |
| TTATATAGGTAAACAGGTGAAAGTCCGTAAGTTA | 0.827 | 0.632 | 0.572 | 0.156 | 0.949 | 0.802 | 0.282 | 0.242 |
| TCTTGTAGATCAATAGAGCTTAAGAAAGTGCGCT | -1.12 | -0.405 | -0.425 | -0.034 | -0.343 | -0.676 | -1.11 | -0.773 |
| AGAACGAGGGCAATGAGTGGATAGCACGGGTGGC | 0.709 | 0.805 | 1.49 | 1.05 | 0.694 | 0.576 | -0.226 | 0.818 |
| GCTATTAGTTGAAAGGGTAACCGAATGATTCTCG | 0.907 | 0.593 | 0.407 | 1.01 | 0.952 | 0.527 | 0.212 | -0.0669 |
| CCTTACGGGTCACTGTCAGGTTATAGCATTTGGA | 3.14 | 5.51 | 4.38 | 1.75 | 4.49 | 3.83 | 0.905 | 1.41 |
| TCTGCTAGGTCGGTTGGTCAGCTAACGAGCTGCC | 0.194 | 0.057 | 0.0646 | -0.000892 | -0.389 | -0.409 | -0.643 | -0.816 |
| TCTAGTTGGTCACGGAGGTCATACACGACGGGTA | 4.18 | 4.45 | 4.21 | 1.16 | 4.65 | 3.5 | 2.17 | 3.53 |
| TCATATACGTAAATGCTAGGTGAAAGTCCGATCT | 0.562 | 0.251 | 0.209 | 1.77 | 0.598 | 0.97 | 0.696 | 0.147 |

Source: the supplement of paper PMC6555819
